# Results from ChEMBL document CHEMBL3988442, “University of Dundee, Small-Polar-MMV Screening Library” (2021).
# The whole screen tested about 66,000 compounds, of which about 960 (1.5%) showed an effect of 50% or more. Shown is part of a subset that was picked to be rich in strong results.
# Test system: Trypanosoma brucei
# Experiment: Trypanosoma brucei 72 hour study
# Format: functional, organism-based
# Parameters: scale not given: in the data most compounds retested in dose-response had high values
compound,measurement,setting,value
Nc1nccnc1C(=O)NC1CCN(Cc2ccccc2)C1 (centres undefined),Percent Effect,"30 µM, 30.03 µM",52.39%
Nc1nccnc1C(=O)NC1CCCN(Cc2c(F)cccc2F)C1 (centres undefined),Percent Effect,"30 µM, 30.03 µM",-36.01%
O=C(Nc1nccs1)NC1CCN(Cc2ccccc2)C1 (centres undefined),Percent Effect,"30 µM, 30.03 µM",-14.85%
c1ccc(N2CCC(OCC3CCCCO3)CC2)nc1 (centres undefined),Percent Effect,"30.3 µM, […]",-91.25%
COc1cc(CNCc2ccc(C(C)O)cc2)cc2c1OCO2 (centres undefined),Percent Effect,"30 µM, 30.03 µM",8.941%
COc1cc(CNCC(O)c2ccccc2)cc2c1OCO2.Cl (centres undefined),Percent Effect,"30.3 µM, […]",51.8%
COc1cc(CNCCn2ccnc2)cc2c1OCO2.Cl,Percent Effect,"30.3 µM, […]",6.439%
Cc1cccc(COc2ccc(C(C)NS(N)(=O)=O)cc2)c1 (centres undefined),Percent Effect,"30 µM, 30.03 µM",4.364%
Cc1cccc(COc2ccc(C(C)N)cc2)c1.Cl (centres undefined),Percent Effect,"30 µM, 30.03 µM",102.3%
Cc1cccc(COc2ccc(C(C)NC(=O)CNC(N)=O)cc2)c1 (centres undefined),Percent Effect,"30 µM, 30.03 µM",6.871%
CN1CC[C@H]2OCC[C@@H](C(=O)NCc3ccco3)[C@@H]2C1.O=C(O)C(F)(F)F,Percent Effect,"30 µM, 30.03 µM",-30.69%
COc1ccnc(N2C[C@@H]3CC[C@H](C2)N(CC2CCC2)C3=O)n1,Percent Effect,"30 µM, 30.03 µM",0.242%
O=C(O)C(F)(F)F.O=C1CC[C@H]2[C@H](CCN2S(=O)(=O)C2CC2)N1CCN1CCCC1,Percent Effect,"30.3 µM, […]",-16.69%
COc1cccc2c1ccn2CCNC(=O)CC(C)C,Percent Effect,"30 µM, 30.03 µM",-27.5%
COCC(=O)NCCn1ccc2c(OC)cccc21,Percent Effect,"30 µM, 30.03 µM",21.63%
COc1cccc2c1ccn2CCC(=O)NCCCC(=O)O,Percent Effect,"30 µM, 30.03 µM",53.78%
CN(C)c1ccc(C(=O)N2Cc3cnc(C(C)(C)C)nc3C2)cc1,Percent Effect,"30 µM, 30.03 µM",-40.98%
CC(C)(C)c1ncc2c(n1)CN(C(=O)c1ccncc1)C2,Percent Effect,"30 µM, 30.03 µM",-0.7468%
CC(C)(C)c1ncc2c(n1)CN(C(=O)c1ccc(-c3nc[nH]n3)cc1)C2,Percent Effect,"30 µM, 30.03 µM",54.09%
O=C(C1CCOCC1)N1CCO[C@H]2[C@H](Oc3cccnc3)CC[C@@H]21.O=C(O)C(F)(F)F,Percent Effect,"30 µM, 30.03 µM",-14.62%
CCN(CC)C(=O)CN(C)C(=O)c1ccc(-c2ccsc2)nc1C,Percent Effect,"30 µM, 30.03 µM",-62.98%
COc1ccccc1CC(C)CC(=O)N(C)Cc1cc(C)on1 (centres undefined),Percent Effect,"30 µM, 30.03 µM",72.44%
COc1ccccc1CC(=O)N(C)Cc1cc(C)on1,Percent Effect,"30 µM, 30.03 µM",-10.42%
Cc1cc(CN(C)C(=O)CC(C)C)no1,Percent Effect,"30 µM, 30.03 µM",-35.18%
CCc1nccn1C1CCCN(C(=O)C2=NN(C)C(=O)CC2)C1 (centres undefined),Percent Effect,"30.3 µM, […]",-18.44%
COc1ccc(C(C)(C)C)cc1CN1CCn2c(CO)nnc2C1.O=C(O)CC(O)(CC(=O)O)C(=O)O,Percent Effect,"30.3 µM, […]",3.045%
CC(=O)N1CCN([C@@H]2CC[C@@H](NC(=O)c3ccc(C)nc3)[C@H]2O)CC1,Percent Effect,"30.3 µM, […]",-14.37%
CCN1CCN(c2ncc3c(n2)CN(c2cnn(CC)c2)C3=O)CC1,Percent Effect,"30.3 µM, […]",-16.78%
CCOc1cc(CNc2nnn(C)n2)ccc1OCc1ccc(Cl)cc1,Percent Effect,"30.3 µM, […]",13.85%
O=C(c1ccc(-c2ccccc2)[nH]c1=O)N1CCN(C2CC2)CC1,Percent Effect,"30 µM, 30.03 µM",-17.15%
CO[C@H]1CN(C(=O)c2ccc(-c3ccccc3)[nH]2)CC[C@H]1N,Percent Effect,"30.3 µM, […]",21.81%
CN1[C@H]2CC[C@@H]1CN(C(=O)c1ccc(-c3ccccc3)[nH]1)CC2,Percent Effect,"30.3 µM, […]",99.15%
CCOC(=O)CCn1cnc2onc(-c3ccc(OC)cc3)c2c1=O,Percent Effect,"30 µM, 30.03 µM",-27.94%
Cc1nc(C2CCCN2C(=O)c2ccc3c(c2)nc(C)n3C)no1 (centres undefined),Percent Effect,10 µM,-28.6%
same,Percent Effect,"30.3 µM, […]",-7.833%
CS(=O)(=O)CC(=O)N1C[C@H]2CCC[C@@]2(COc2ccccn2)C1.O=C(O)C(F)(F)F,Percent Effect,"30.3 µM, […]",-20.95%
CN1CCCc2cc(CNC(=O)c3ccc(-n4cnnc4)cc3)ccc21,Percent Effect,"30.3 µM, […]",53.86%
CN1CCCc2cc(CNC(=O)c3cc[n+]([O-])cc3)ccc21,Percent Effect,"30.3 µM, […]",2.114%
CC(C)Oc1ccc(C(=O)NCc2ccc3c(c2)CCCN3C)cn1,Percent Effect,"30.3 µM, […]",9.808%
CN1CCCc2cc(CNC(=O)c3ccncc3)ccc21,Percent Effect,"30 µM, 30.03 µM",8.977%
COc1cc(C(=O)NCc2ccc3c(c2)CCCN3C)cc(OC)c1Br,Percent Effect,"30.3 µM, […]",56.02%
COC(=O)c1cccc(C(=O)NCc2ccc3c(c2)CCCN3C)c1,Percent Effect,"30.3 µM, […]",1.912%
CC(C)n1c(=O)c2ccccc2n(CCCN(C)C)c1=O.Cl,Percent Effect,"30 µM, 30.03 µM",2.697%
COCC(=O)Nc1ccnn1-c1ccc(Cl)cc1,Percent Effect,"30.3 µM, […]",12.6%
Cc1ncc2c(n1)C1(CCN(C(=O)C(C)C)CC1)OCC2.Cl,Percent Effect,"30.3 µM, […]",-4.848%
O=C(Cn1ccc2sccc2c1=O)NCc1ccccc1F,Percent Effect,"30 µM, 30.03 µM",1.93%
Clc1cc(NCc2ccncc2)nc2[nH]ccc12,Percent Effect,"30 µM, 30.03 µM",-24.9%
COc1ccc(CCNC(=O)C2CCC(Cn3cnnn3)CC2)cc1 (centres undefined),Percent Effect,"30 µM, 30.03 µM",42.94%
O=C(NCCc1ccccc1)C1CCC(Cn2cnnn2)CC1 (centres undefined),Percent Effect,"30 µM, 30.03 µM",56%
COc1ccccc1CCNC(=O)C1CCC(Cn2cnnn2)CC1 (centres undefined),Percent Effect,"30 µM, 30.03 µM",-33.08%
Cl.Clc1ccccc1CN1CCc2nc(C3CCNCC3)ncc2C1,Percent Effect,"30.3 µM, […]",9.906%
O=C(NCCCOCC1CC1)Nc1ccc(-n2cncn2)c(F)c1,Percent Effect,10 µM,-25.61%
CC(NC(=O)N1CCN(c2ccc(Cl)cc2)CC1)C(=O)N1CCSCC1 (centres undefined),Percent Effect,"30 µM, 30.03 µM",25.8%
CC(C)[C@H](NC(=O)N1CCN(c2ccc(Cl)cc2)CC1)C(=O)NC1CC1,Percent Effect,"30 µM, 30.03 µM",-23.38%
CC(=O)c1ccc(N2CCN(C(=O)NC(C)c3ccc(C)o3)CC2)cc1 (centres undefined),Percent Effect,"30 µM, 30.03 µM",19.85%
CC(C)NC(=O)[C@@H](NC(=O)N1CCN(c2ccc(Cl)cc2)CC1)C(C)C,Percent Effect,"30 µM, 30.03 µM",72.09%
CN(C(=O)NC1CC1)C1CCN(c2ccc(Cl)cc2)CC1,Percent Effect,"30 µM, 30.03 µM",-50.01%
Cn1cc(NC(=O)CNC(=O)N2CCN(c3ccc(Cl)cc3)CC2)cn1,Percent Effect,"30.3 µM, […]",4.499%
C[C@H](NC(=O)N1CCN(c2ccc(Cl)cc2)CC1)C(=O)N1CCSCC1,Percent Effect,"30 µM, 30.03 µM",-37.38%
CC(C)NC(=O)C(C)NC(=O)N1CCN(c2ccc(Cl)cc2)CC1 (centres undefined),Percent Effect,"30 µM, 30.03 µM",51.3%
CC(C)C(NC(=O)N1CCN(c2ccc(Cl)cc2)CC1)C(=O)NC1CC1 (centres undefined),Percent Effect,"30 µM, 30.03 µM",53.99%
CC(C)NC(=O)[C@H](C)NC(=O)N1CCN(c2ccc(Cl)cc2)CC1,Percent Effect,"30 µM, 30.03 µM",36.61%
CC(C)NC(=O)C(NC(=O)N1CCN(c2ccc(Cl)cc2)CC1)C(C)C (centres undefined),Percent Effect,"30 µM, 30.03 µM",55.67%
CNS(=O)(=O)c1ccccc1N1CCN(C(=O)NC(C)C)CC1,Percent Effect,"30 µM, 30.03 µM",-6.64%
